Data reported in PubChem BioAssay (EPA / NIEHS).
Calls of active or inactive are those of the source. How the source made its calls, unless noted: active means hit-call score of the fitted dose curve at least 0.9, where 1 is the maximum; inactive means score below 0.9.

Columns and labels:
[1] = Tanguay_ZF_120hpf_MO24: Oregon State University Tanguay Lab 24 Hour Post-fertilization zebrafish Assay for Mortality (AID 2284389)
Procedure, shortened: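 Embryo death at 24 hpf was recorded as present or absent in Tropical 5D zebrafish, dechorionated at 4 hpf and dosed statically from 6 hpf (28C, 0.64% DMSO); 5 uM trimethyltin chloride served as positive control.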

[2] = Tanguay_ZF_120hpf_DP24: Oregon State University Tanguay Lab 24 Hour Post-fertilization zebrafish Assay for Delayed Development (AID 2284390)
Procedure, shortened: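 Scored at 24 hpf as a binary present/absent call of delayed development by brightfield, with dead embryos not assessed. Embryos (5D wild type, chorion removed with pronase at 4 hpf) dosed statically from 6 hpf at 28 C in 0.64% DMSO.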

[3] = Tanguay_ZF_120hpf_CRAN: Oregon State University Tanguay Lab 120 Hour Post-fertilization zebrafish Assay for Craniofacial Malformation (AID 2284397)
Procedure, shortened: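 Scoring of craniofacial malformation as a binary endpoint was done at 120 hpf by brightfield microscopy and was not done in dead embryos. Exposure was static, starting at 6 hpf, in dechorionated wild-type embryos held singly at 28C with 0.64% DMSO final.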

[4] = Tanguay_ZF_120hpf_AXIS: Oregon State University Tanguay Lab 120 Hour Post-fertilization zebrafish Assay for Axial Malformation (AID 2284398)
Procedure, shortened: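 Scoring was binary (present or absent) for body-axis defects, judged by brightfield imaging at 120 hpf in surviving larvae. Exposure was static at 28C from 6 hpf in chorion-free 5D wild-type embryos, with 0.64% DMSO vehicle.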

[5] = Tanguay_ZF_120hpf_MORT: Oregon State University Tanguay Lab 120 Hour Post-fertilization zebrafish Assay for Mortality (AID 2284399)
Procedure, shortened: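 Mortality, recorded present/absent via brightfield imaging at 24 and 120 hpf, in 5D zebrafish embryos exposed statically from 6 hpf after pronase chorion removal. Exposure at 28C, 0.64% DMSO vehicle, DMSO baseline.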

[6] = Tanguay_ZF_120hpf_EDEM: Oregon State University Tanguay Lab 120 Hour Post-fertilization zebrafish Assay for Edema Malformation (AID 2284400)
Procedure, shortened: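 Edema recorded as a binary endpoint under brightfield at 120 hpf, excluding embryos that died. Exposure was static, sealed, 28C, from 6 hpf in dechorionated wild-type larvae, final DMSO 0.64%, DMSO as baseline.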

[7] = Tanguay_ZF_120hpf_MUSC: Oregon State University Tanguay Lab 120 Hour Post-fertilization zebrafish Assay for Muscle Malformation (AID 2284401)
Procedure, shortened: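 Scored as a binary brightfield endpoint at 120 hpf, fitted versus DMSO. Single dechorionated wild-type (Tropical 5D) zebrafish embryos per well, statically exposed at 28C from 6 hpf onward with final DMSO 0.64%.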

[8] = Tanguay_ZF_120hpf_BRN: Oregon State University Tanguay Lab 120 Hour Post-fertilization zebrafish Assay for Brain Region Malformation (AID 2284402)
Procedure, shortened: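 Binary brightfield scoring of brain malformation at 120 hpf in 5D wild-type larvae, chorion removed with pronase at 4 hpf. Static exposure began at 6 hpf, 28C, sealed plates, DMSO 0.64% (vol/vol) as vehicle baseline.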

[9] = Tanguay_ZF_120hpf_TCHR: Oregon State University Tanguay Lab 120 Hour Post-fertilization zebrafish Assay for Touch Responsive (AID 2284403)
Procedure, shortened: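 Binary touch-response calls are made at 120 hpf in 5D wild-type zebrafish larvae. These larvae were dechorionated with pronase and exposed singly from 6 hpf in sealed, dark plates at 28 °C with 0.64% DMSO final; dead embryos are excluded.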

[10] = Tanguay_ZF_120hpf_ANY: Oregon State University Tanguay Lab 120 Hour Post-fertilization zebrafish Assay for Any Mortality and Malformation (AID 2284404)
Procedure, shortened: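 Dechorionated Tropical 5D wild-type embryos, one per well from 6 hpf, static exposure in sealed, dark plates at 28C until 120 hpf, 0.64% DMSO final. Brightfield scoring of mortality and malformations as binary presence/absence, pooling 13 morphology endpoints.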

[11] = CCTE_Padilla_ZF_Score.Craniofacial: CCTE's 144 Hour Post-fertilization zebrafish Assay Score for Craniofacial Malformation, Padilla Lab (AID 2284405)
Procedure, shortened: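 Craniofacial defects were scored at 6 dpf by two blinded observers using stereomicroscopy. Exposure of wild-type embryos began at 6–8 hpf in sealed wells of 10% Hanks' solution at 26C, with chemical removed by rinsing at 5 dpf.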

[12] = CCTE_Padilla_ZF_Score.Edema: CCTE's 144 Hour Post-fertilization zebrafish Assay Score for Edema Malformation, Padilla Lab (AID 2284406)
Procedure, shortened: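 Edema scored at 6 dpf by two blinded observers under a stereo microscope, in single outbred wild-type larvae exposed from 6-8 hpf in sealed wells (Hanks', 26C, 14:10 h light) and chemical-free after a 5 dpf rinse.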

[13] = CCTE_Padilla_ZF_Score.Spine: CCTE's 144 Hour Post-fertilization zebrafish Assay Score for Spine Malformation, Padilla Lab (AID 2284407)
Procedure, shortened: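 Spine malformation scored at 6 dpf by two independent blinded observers under stereomicroscope, after static sealed exposure from 6–8 hpf at 26C in Hanks' solution with rinse on 5 dpf. Positive-direction fit against DMSO control.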

[14] = CCTE_Padilla_ZF_Score.Swim_bladder: CCTE's 144 Hour Post-fertilization zebrafish Assay Score for Swim Bladder Malformation, Padilla Lab (AID 2284408)
Procedure, shortened: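 Swim bladder inflation scored at 6 dpf by two blinded observers under a stereo microscope. Exposure ran from 6–8 hpf in sealed wells of 10% Hanks' at 26C, with rinsing at 5 dpf; DMSO served as baseline.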

[15] = CCTE_Padilla_ZF_Score.Position: CCTE's 144 Hour Post-fertilization zebrafish Assay Score for Position, Padilla Lab (AID 2284409)
Procedure, shortened: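 Wild-type zebrafish embryos (with chorions) exposed singly from 6–8 hpf in sealed wells of Hanks' solution at 26C, rinsed at 5 dpf. At 6 dpf, blinded assessors scored abnormal water-column position by brightfield stereomicroscopy, relative to DMSO.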

[16] = CCTE_Padilla_ZF_Score.Living: CCTE's 144 Hour Post-fertilization zebrafish Assay Score for Viability, Padilla Lab (AID 2284410);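 further: larval death at 6 dpf judged by absent heartbeat or coagulation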
Procedure, shortened: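 Mortality at 6 dpf, judged as absent heartbeat or coagulation by two blinded observers, after sealed static exposure beginning at 6–8 hpf at 26C. Larvae were rinsed free of chemical at 5 dpf, and activity was fitted relative to DMSO.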

[17] = CCTE_Padilla_ZF_Score.General: CCTE's 144 Hour Post-fertilization zebrafish Assay Score for General Malformation, Padilla Lab (AID 2284411)
Procedure, shortened: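 Malformation, death and hatching were scored at 6 dpf by two blinded observers under a stereo microscope. Embryos were dosed singly from 6-8 hpf in sealed plates of 10% Hanks' at 26C and rinsed on 5 dpf; DMSO baseline.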

[18] = CCTE_Padilla_ZF_Score.Tail: CCTE's 144 Hour Post-fertilization zebrafish Assay Score for Tail Malformation, Padilla Lab (AID 2284414)
Procedure, shortened: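 Tail malformations were scored at 6 dpf by two blinded assessors under a stereo microscope. Chorionated embryos had been exposed from 6-8 hpf in sealed wells of 10% Hanks' at 26 C, then rinsed free of chemical at 5 dpf.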

[19] = CCTE_Padilla_ZF_Score.Blood_pooling: CCTE's 144 Hour Post-fertilization zebrafish Assay Score for Blood Pooling, Padilla Lab (AID 2284415)
Procedure, shortened: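 Blood pooling was scored at 6 dpf under a stereo microscope by two blinded assessors, fitted upward against DMSO. Single embryos were dosed at 6–8 hpf in 10% Hanks', kept sealed at 26C (14:10 h cycle) and rinsed at 5 dpf.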

[20] = CCTE_Deisenroth_H295R-HTRF_384WELL_CTOX: Cytotoxicity Assessment in CCTE's H295R-HTRF Assay, Deisenroth Lab (AID 2284380; active means hit-call score of the fitted dose curve at least 0.9, where 1 is the maximum)
Procedure, shortened: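 Luminescent ATP viability readout (CellTiter-Glo 2.0), multiplexed on plates used for hormone sampling, after 48 h chemical exposure. Human H295R cells; final concentrations 0.001–100 uM in nine steps, technical triplicates, five experiments; DMSO baseline.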

Measured: AC50

O=C(O)C(F)(F)C(F)(F)C(F)(F)C(F)(F)C(F)(F)C(F)(F)F
inactive: [1] | [2] | [3] | [4] | [5] | [6] | [7] | [8] | [9] | [10] | [11] | [12] | [13] | [14] | [15] | [16] | [17] | [18] | [19]

CCOP(=S)(OCC)Oc1ccc(S(C)=O)cc1 (configuration not stated)
inactive: [17]

CC(C)CCCCCCOC(=O)c1ccccc1C(=O)OCCCCCCC(C)C
inactive: [17]

BrCCBr
inactive: [17]

Fc1ccc(C2(Cn3cncn3)OC2c2ccccc2Cl)cc1 (configuration not stated)
inactive: [20]

O=C(O)C(F)(F)C(F)(F)C(F)(F)C(F)(F)C(F)(F)C(F)(F)C(F)(F)C(F)(F)C(F)(F)C(F)(F)F
active: [10] 66500 nM | [11] 2410 nM | [12] 2400 nM | [14] 2410 nM | [16] 50700 nM | [17] 2510 nM
inactive: [1] | [2] | [3] | [4] | [6] | [7] | [8] | [9] | [13] | [15] | [18] | [19]

CC(=O)C(Cl)C(=O)N(C)C (configuration not stated)
inactive: [17]

CCOP(=S)(OCC)SCCS(=O)(=O)CC
inactive: [17]

Nc1ncc([N+](=O)[O-])s1
inactive: [17]

NC(=S)Nc1ccccc1
inactive: [17]

CCC1(c2ccc(N)cc2)CCC(=O)NC1=O (configuration not stated)
inactive: [20]

Nc1cccc2ccccc12
inactive: [17]

COc1cc(OC)nc(NC(=O)NS(=O)(=O)c2ncccc2C(=O)N(C)C)n1
inactive: [17]

O=C(O)CCC(F)(C(F)(F)F)C(F)(F)F
inactive: [11] | [12] | [13] | [14] | [15] | [16] | [17] | [18] | [19]
